# Reference: PubChem BioAssay (NCI)
# “And” between values parts separate entries of the source, which are not always exact repeats. Equal entries are not always repeated. The panel holds about 83,000 compounds, 20% with a hit somewhere; the sample as a whole holds those more often.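 Single-dose data. Exposure time 48 hours. Values below 10 considered active.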 The source holds several records for some structures; these can differ, active in one and inactive in another. The source made the active and inactive calls.
# Test system: MDA-MB-468 breast
# Assay: NCI-60 one-dose screen, 48 h (100 = growth as untreated, 0 = no growth, -100 = all killed)
# Details: 10 µM unless noted
row,SMILES,growth
1,O=S(=O)(c1ccc(N/N=C\c2ccccc2)cc1)c1ccc(N/N=C/c2ccccc2)cc1,61% (inactive)
2,Cn1c2ccccc2c2nn(C(=O)c3ccccc3)c(=O)nc21,107% (inactive)
3,CN1CCN(CC#CCn2c3c(c4ccccc42)C[C@]2(C)[C@H]4CC=C5[C@@H]6CC(C)(C)CC[C@]6(C(=O)N6CCOCC6)CC[C@@]5(C)[C@]4(C)CC[C@H]2C3(C)C)CC1,79.4% (inactive)
4,NC(CSC(c1ccccc1)(c1ccccc1)c1ccccc1)C(=O)NCC(=O)O (configuration not stated),55% (inactive)
5,N#Cc1c(N)nnn1Cc1cc(=O)oc2ccc(O)cc12,101% (inactive)
6,C#CCOc1cccc(Nc2ncnc3c(NC(=O)CCl)cccc23)c1,-66.7% (active)
7,COc1cc(OCc2cccc(-c3ccc(C(O)c4nccs4)cc3)c2C)cc(OC)c1CNCCNC(C)=O (configuration not stated),92.1% (inactive)
8,CCOC(=O)C(=Cc1c(-c2ccccc2)[nH]c2ccccc12)C(=O)OCC,12.8% (inactive)
9,COc1ccc2c(c1)C(c1c[nH]c3ccccc13)(c1c[nH]c3ccccc13)CCO2,35% (inactive)
10,CC1=C(/C=C/C(C)=C/C=C/C(C)=C/C=N/NC(=S)NC(=S)N/N=C/C=C(C)/C=C/C=C(C)/C=C/C2=C(C)CCCC2(C)C)C(C)(C)CCC1,10.1% (inactive) and -26.7% (active)
11,N#CC1C(=N)Cc2ccccc2-c2ccccc21 (configuration not stated),9.26% (active)
12,Cc1ccc(Cc2cnc(NC(=O)/C(C#N)=C/c3ccc(-c4ccc(Cl)cc4)o3)s2)cc1,83.1% (inactive)
